Records with an inconclusive call do not appear. Activity calls are given as the source filed them. How the source made its calls, unless noted: active means hit-call score of the fitted dose curve at least 0.9, where 1 is the maximum; inactive means score below 0.9.
Assays:
[1] = ACEA_ER_80hr: ACEA Biosciences xCELLigence Real-Time Cell Analysis on Estrogen Receptor Agonism for Proliferation (AID 2282667; active means hit-call score of the fitted dose curve at least 0.9, where 1 is the maximum); conditions: T47D proliferation, impedance (xCELLigence), 80 h
In short: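 Real-time impedance growth kinetics of human T-47D breast cells read 80 h after dosing, gain-of-signal fitted relative to DMSO. Compounds: 1:4 serial series, top final concentration 100 uM, n = 2.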

[2] = ATG_CRE_CIS: Attagene CIS-FACTORIAL HepG2 Assay for human cAMP Responsive Element (CRE) binding protein 3 (AID 2282926); conditions: HepG2 CRE cis-reporter, Attagene multiplexed mRNA; actives raise or lower the signal
In short: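 Multiplexed transcription-unit reporters transfected into HepG2; 24 h dosing; RT-PCR/capillary electrophoresis fluorescence read-out; bidirectional fit vs DMSO.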

[3] = molecular target: CCAAT/enhancer-binding protein beta (Homo sapiens) (UniProt P17676); test: ATG_C_EBP_CIS: Attagene CIS-FACTORIAL HepG2 Assay for human CCAAT/Enhancer Binding Protein (C/EBP) beta (AID 2282927); conditions: HepG2 Attagene cis-factorial transcription factor reporter; actives raise or lower the signal
In short: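 Endogenous C/EBPb-driven reporter transcripts measured in transfected human HepG2 cells at 24 h via RT-PCR and capillary electrophoresis of labelled fragments. Activity fitted in both directions relative to DMSO baseline.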

[4] = ATG_CMV_CIS: Attagene CIS-FACTORIAL HepG2 Assay for human CMV (Internal Marker) (AID 2282928); conditions: HepG2 CMV promoter reporter, transcription factor profiling; actives raise or lower the signal;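 further: endpoint acts as a background internal control marker rather than a target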
In short: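 After transient transfection of HepG2 with reporter transcription units driven by cis-regulatory promoters, cells receive test chemical for 24 h. Labeled reporter amplicons, digested with HpaI, are sized and quantified by capillary electrophoresis against DMSO.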

[5] = molecular target: Aryl hydrocarbon receptor (Homo sapiens) (UniProt P35869); test: ATG_Ahr_CIS: Attagene CIS-FACTORIAL HepG2 Assay for human Aryl Hydrocarbon Receptor (Ahr) (AID 2282930); conditions: HepG2 AhR cis-factorial reporter transcription; actives raise or lower the signal
In short: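 Reporter mRNA levels, quantified by RT-PCR and fluorescent capillary electrophoresis, reflect endogenous AhR transcriptional activity in HepG2 cells carrying transfected cis-promoter reporter constructs. Readout at 24 h post-dose; gain or loss fitted against DMSO baseline.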

[6] = ATG_AP_1_CIS: Attagene CIS-FACTORIAL HepG2 Assay for human Activator Protein 1 (AP-1) (AID 2282931); conditions: HepG2 Attagene cis-factorial AP-1 reporter mRNA; actives raise or lower the signal
In short: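 Bidirectional concentration-response fitting against DMSO controls. Underlying signal: reporter mRNA from cis-promoter constructs in transiently transfected HepG2, measured after 24 h by RT-PCR and capillary electrophoresis.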

[7] = ATG_AP_2_CIS: Attagene CIS-FACTORIAL HepG2 Assay for human Activator Protein 2 (AP-2) (AID 2282932); conditions: HepG2 AP-2 cis-reporter, Attagene transcription factor profiling; actives raise or lower the signal
In short: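 HepG2, transient MRTU transfection, cis-regulated reporters; 24 h compound exposure; RNA isolated, RT-PCR, 6-FAM labelling, HpaI digest, CE fluorescence. DMSO = negative control/baseline, bidirectional fit.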

[8] = ATG_BRE_CIS: Attagene CIS-FACTORIAL HepG2 Assay for human Bone Morphogenetic Protein (BMP) Response Element (BRE) (AID 2282933); conditions: HepG2 BMP response element reporter, Attagene transcription factor profiling; actives raise or lower the signal
In short: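 Endogenous transcription factor activity read in transiently transfected HepG2 cells after 24 h chemical exposure. Bidirectional curve fitting against DMSO; readout is reporter transcript level by RT-PCR with capillary electrophoresis of labelled products.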

[9] = molecular target: Transcription factor E2F1 (Homo sapiens) (UniProt Q01094); test: ATG_E2F_CIS: Attagene CIS-FACTORIAL HepG2 Assay for human E2F Transcription Factor 1 (AID 2282935); conditions: HepG2 Attagene cis-reporter, E2F reporter RNA transcripts; actives raise or lower the signal
In short: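 Cis-element reporter mRNA induction in transiently transfected HepG2, 24 h exposure. Activity fitted in both directions relative to DMSO negative control.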

[10] = ATG_E_Box_CIS: Attagene CIS-FACTORIAL HepG2 Assay for human Enhancer Box (E-box) (AID 2282936); conditions: HepG2 E-box cis-reporter transcription, actives raise or lower the signal
In short: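 Cells: HepG2 (human liver), transient MRTU transfection. Exposure 24 h. RNA → oligo(dT) RT → PCR → 6-FAM label → HpaI → CE. Activity fitted both directions relative to DMSO.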

[11] = ATG_M_61_CIS: Attagene CIS-FACTORIAL HepG2 Assay for M61 Transcription Factor (Internal Marker) (AID 2282937); conditions: HepG2 Attagene CIS-FACTORIAL M61 internal marker reporter; actives raise or lower the signal
In short: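 Fluorescence from labelled cDNA fragments, separated by capillary electrophoresis, quantifies reporter induction. HepG2 cells bearing transiently transfected cis-promoter MRTUs were incubated with test chemical for 24 h; DMSO defined baseline for gain/loss fitting.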

[12] = ATG_EGR_CIS: Attagene CIS-FACTORIAL HepG2 Assay for human Early Growth Response 1 (EGR1) (AID 2282938); conditions: HepG2 Attagene CIS-FACTORIAL EGR reporter mRNA; actives raise or lower the signal
In short: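 Cell-based multiplex transcription assay: HepG2 carrying transfected cis-element reporter units, 24 h chemical treatment. Fluorescence from capillary electrophoresis of RT-PCR products gives mRNA levels; fitting is bidirectional relative to DMSO.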

[13] = ATG_M_19_CIS: Attagene CIS-FACTORIAL HepG2 Assay for M19 Transcription Factor (Internal Marker) (AID 2282939); conditions: HepG2 Attagene CIS-FACTORIAL M19 internal marker reporter; actives raise or lower the signal
In short: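 Internal marker readout, fitted in both directions against DMSO, from HepG2 cells carrying transfected cis-element reporter constructs; RT-PCR and capillary electrophoresis of reporter mRNA after 24 h exposure.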

[14] = ATG_ERE_CIS: Attagene CIS-FACTORIAL HepG2 Assay for Estrogen Response Element (ERE) (AID 2282940); conditions: HepG2 ERE cis-reporter, Attagene RNA transcript; actives raise or lower the signal
In short: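 After 24 h compound treatment, RNA from transfected HepG2 cells was reverse-transcribed, reporter cDNA PCR-amplified, FAM-labelled, HpaI-cut and resolved by capillary electrophoresis. ERE-driven cis reporter transcripts reflect endogenous factors; gain or loss scored against DMSO.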

[15] = ATG_Ets_CIS: Attagene CIS-FACTORIAL HepG2 Assay for human Erythroblast Transformation Specific (ETS) (AID 2282941); conditions: HepG2 ETS cis-reporter transcription, actives raise or lower the signal
In short: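 Human HepG2 hepatoma cells were transiently transfected with promoter-driven reporter constructs and treated for 24 hours. Reporter transcripts were quantified by RT-PCR with fluorescent primer extension; bidirectional curve fitting used DMSO as reference.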

[16] = ATG_FoxO_CIS: Attagene CIS-FACTORIAL HepG2 Assay for human Forkhead box O (FoxO) (AID 2282943); conditions: HepG2 Attagene cis-reporter, FoxO element, mRNA; actives raise or lower the signal
In short: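 Endogenous transcription factor activity read from multiplexed cis-promoter reporter transcripts in transiently transfected HepG2, 24 h after dosing. Reporter RNA measured via RT-PCR plus capillary electrophoresis of FAM-labeled products; gain or loss relative to DMSO.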

[17] = ATG_GATA_CIS: Attagene CIS-FACTORIAL HepG2 Assay for human GATA Binding Protein (AID 2282944); conditions: HepG2 GATA cis-element reporter, Attagene multiplex mRNA; actives raise or lower the signal
In short: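 Reporter transcripts from a GATA cis-regulated unit, among multiplexed reporters in transfected HepG2 cells, were measured by RT-PCR with capillary electrophoresis after 24 h dosing. Induction or loss scored relative to DMSO.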

[18] = ATG_DR4_LXR_CIS: Attagene CIS-FACTORIAL HepG2 Assay for human Liver X Receptor (LXR), DR4 submotif (AID 2282929); conditions: HepG2 Attagene DR4 cis-reporter, mRNA transcription; actives raise or lower the signal
In short: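 Measures endogenous transcription factor activity via a DR4-driven reporter transcript in human HepG2 cells. Compounds incubated 24 h; mRNA quantified by RT-PCR and capillary electrophoresis, analysed as gain or loss of signal versus DMSO.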

[19] = molecular target: Retinoic acid receptor alpha (Homo sapiens) (UniProt P10276); test: ATG_DR5_RAR_CIS: Attagene CIS-FACTORIAL HepG2 Assay for human Retinoic Acid Receptor Alpha (RARE), DR5 submotif (AID 2282934); conditions: HepG2 Attagene cis-factorial RARE DR5 reporter, mRNA; actives raise or lower the signal;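 on AC50: reporter responds to endogenous RAR alpha beta and gamma in HepG2 not RARA alone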
In short: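 Reporter transcripts from a DR5-regulated unit, measured via RT-PCR plus capillary electrophoresis, reflect endogenous RAR activity in transiently transfected human HepG2 liver cells. Exposure lasted 24 h; gain or loss of signal scored against DMSO.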

[20] = molecular target: Hepatocyte nuclear factor 3-beta (Homo sapiens) (UniProt Q9Y261); test: ATG_FoxA2_CIS: Attagene CIS-FACTORIAL HepG2 Assay for human Forkhead box A2 (FOXA2) (AID 2282942); conditions: HepG2 cis-reporter transcription factor activity, 24 h; actives raise or lower the signal
In short: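 In transiently transfected human HepG2 cells, promoter-driven reporter mRNA levels after 24 h chemical exposure are determined via RT-PCR with capillary electrophoresis. DMSO serves as baseline for bidirectional fitting.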

Measured: AC50

Sequence of Aryl hydrocarbon receptor (Homo sapiens) (P35869 whole entry, looked up): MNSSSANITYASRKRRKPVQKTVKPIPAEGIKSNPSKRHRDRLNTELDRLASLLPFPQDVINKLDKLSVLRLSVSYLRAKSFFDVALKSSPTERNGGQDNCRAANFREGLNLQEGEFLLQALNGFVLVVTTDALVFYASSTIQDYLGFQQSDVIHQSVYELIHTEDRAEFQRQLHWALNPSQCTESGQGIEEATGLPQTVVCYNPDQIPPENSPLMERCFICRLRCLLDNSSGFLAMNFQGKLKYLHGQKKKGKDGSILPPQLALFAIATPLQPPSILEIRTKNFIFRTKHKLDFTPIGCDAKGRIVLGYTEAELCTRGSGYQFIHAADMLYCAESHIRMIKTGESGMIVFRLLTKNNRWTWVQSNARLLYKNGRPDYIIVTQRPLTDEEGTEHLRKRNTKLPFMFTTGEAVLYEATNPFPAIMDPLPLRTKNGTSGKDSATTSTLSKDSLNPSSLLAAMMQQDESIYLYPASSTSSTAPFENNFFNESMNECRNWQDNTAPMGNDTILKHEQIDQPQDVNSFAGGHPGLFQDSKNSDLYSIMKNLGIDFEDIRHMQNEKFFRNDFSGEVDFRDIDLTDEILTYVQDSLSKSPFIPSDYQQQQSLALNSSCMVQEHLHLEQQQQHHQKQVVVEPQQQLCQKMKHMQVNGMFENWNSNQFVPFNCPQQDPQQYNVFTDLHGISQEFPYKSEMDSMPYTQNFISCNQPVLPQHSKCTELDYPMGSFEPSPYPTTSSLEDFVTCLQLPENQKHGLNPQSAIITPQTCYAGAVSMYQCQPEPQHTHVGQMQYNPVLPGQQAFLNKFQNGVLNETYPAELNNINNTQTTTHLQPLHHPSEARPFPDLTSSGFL
Sequence of Transcription factor E2F1 (Homo sapiens) (Q01094 whole entry, looked up): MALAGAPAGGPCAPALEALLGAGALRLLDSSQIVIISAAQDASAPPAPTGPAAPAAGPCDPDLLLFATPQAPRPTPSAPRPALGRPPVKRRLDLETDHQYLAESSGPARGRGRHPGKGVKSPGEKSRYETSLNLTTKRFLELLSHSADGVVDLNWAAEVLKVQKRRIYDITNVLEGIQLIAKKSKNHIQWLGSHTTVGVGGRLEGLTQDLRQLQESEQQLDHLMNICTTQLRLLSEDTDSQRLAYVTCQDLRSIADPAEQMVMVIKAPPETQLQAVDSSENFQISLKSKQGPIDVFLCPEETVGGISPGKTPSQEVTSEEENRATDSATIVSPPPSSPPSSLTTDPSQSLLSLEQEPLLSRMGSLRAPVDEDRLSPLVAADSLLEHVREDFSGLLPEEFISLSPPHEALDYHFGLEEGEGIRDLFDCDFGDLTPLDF
Sequence of CCAAT/enhancer-binding protein beta (Homo sapiens) (P17676 whole entry, looked up, the tested form may be a part): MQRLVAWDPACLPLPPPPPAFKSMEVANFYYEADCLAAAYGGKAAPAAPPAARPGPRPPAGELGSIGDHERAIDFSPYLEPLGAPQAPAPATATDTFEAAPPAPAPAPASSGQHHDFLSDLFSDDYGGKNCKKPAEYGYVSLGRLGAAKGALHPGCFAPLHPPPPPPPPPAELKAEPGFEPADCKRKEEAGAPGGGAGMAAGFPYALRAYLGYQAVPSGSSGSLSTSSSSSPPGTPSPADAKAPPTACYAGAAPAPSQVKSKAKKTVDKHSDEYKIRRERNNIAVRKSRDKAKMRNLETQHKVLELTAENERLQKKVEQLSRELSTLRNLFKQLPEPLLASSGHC
Sequence of Retinoic acid receptor alpha (Homo sapiens) (P10276 whole entry, looked up): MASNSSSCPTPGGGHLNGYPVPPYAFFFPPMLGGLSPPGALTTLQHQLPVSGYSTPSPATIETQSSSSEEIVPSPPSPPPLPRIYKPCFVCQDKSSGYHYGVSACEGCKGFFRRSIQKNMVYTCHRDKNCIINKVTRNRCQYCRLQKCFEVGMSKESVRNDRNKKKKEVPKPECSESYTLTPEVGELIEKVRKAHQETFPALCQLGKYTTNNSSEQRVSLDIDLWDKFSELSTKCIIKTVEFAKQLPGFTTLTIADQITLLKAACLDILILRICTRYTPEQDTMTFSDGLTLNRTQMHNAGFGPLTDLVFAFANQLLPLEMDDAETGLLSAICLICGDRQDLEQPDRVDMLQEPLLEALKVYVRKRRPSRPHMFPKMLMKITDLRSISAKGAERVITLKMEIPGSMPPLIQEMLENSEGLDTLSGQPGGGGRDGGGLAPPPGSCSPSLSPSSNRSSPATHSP
Sequence of Hepatocyte nuclear factor 3-beta (Homo sapiens) (Q9Y261 whole entry, looked up): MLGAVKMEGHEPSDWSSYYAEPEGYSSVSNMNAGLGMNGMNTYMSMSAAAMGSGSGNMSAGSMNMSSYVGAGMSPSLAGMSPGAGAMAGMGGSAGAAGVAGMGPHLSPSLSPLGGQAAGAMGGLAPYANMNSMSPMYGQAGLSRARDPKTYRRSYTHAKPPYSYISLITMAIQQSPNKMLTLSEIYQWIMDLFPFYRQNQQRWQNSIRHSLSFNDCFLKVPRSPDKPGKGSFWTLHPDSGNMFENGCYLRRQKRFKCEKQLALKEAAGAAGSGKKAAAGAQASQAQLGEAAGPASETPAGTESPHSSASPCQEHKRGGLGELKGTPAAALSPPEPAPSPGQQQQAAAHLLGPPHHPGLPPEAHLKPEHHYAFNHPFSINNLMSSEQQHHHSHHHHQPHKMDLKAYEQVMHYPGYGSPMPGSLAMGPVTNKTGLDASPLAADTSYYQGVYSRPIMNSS

CC1=CCC2C(=O)OC(=O)C2C1 (configuration not stated)
active: [5] 65 µM
not listed: [18] | [19] | [20]
inactive: all other assays above

NC(=O)C(F)(F)C(F)(F)C(F)(F)F
not listed: [5] | [20]
inactive: all other assays above

CCCC(=O)OCC(COC(=O)CCC)OC(=O)CCC
active: [4] 69.3 µM | [8] 57.5 µM
not listed: [10] | [16] | [19]
inactive: all other assays above

CCN(CC)c1ccc(C=O)c(O)c1
active: [18] 67.2 µM
not listed: [5] | [19] | [20]
inactive: all other assays above

N#CCCOCCC#N
not listed: [10] | [16] | [18]
inactive: all other assays above

NC(O)(C(F)(F)F)C(F)(F)F
active: [5] 126 µM
not listed: [10] | [18] | [20]
inactive: all other assays above

CCC(C)CO (configuration not stated)
not listed: [10] | [18] | [19]
inactive: all other assays above

OCCCC(F)(F)C(F)(F)C(F)(F)C(F)(F)C(F)(F)C(F)(F)C(F)(F)C(F)(F)F
active: [1] 21 µM | [8] 64.3 µM | [19] 22 µM
not listed: [5] | [10] | [16]
inactive: all other assays above

From PubChem BioAssay (EPA / NIEHS)
